# Source: PubChem BioAssay
# An excerpt weighted towards active compounds, which were near 28% of everything screened.
# Plk1 PBD FP = Plk1 polo box domain binding inhibitors, primary screen, biochemical, fluorescence polarization; Serine/threonine-protein kinase PLK1 (Homo sapiens), P53350; Plk1 PBD phosphopeptide binding; inhibition, %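 (tested at about 20 µM)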; 97,000 compounds, 0.13% hits; in the data active means inhibition above about 34%, passing the limit was not always enough
# Target sequence (P53350 whole entry, looked up, the tested form may be a part): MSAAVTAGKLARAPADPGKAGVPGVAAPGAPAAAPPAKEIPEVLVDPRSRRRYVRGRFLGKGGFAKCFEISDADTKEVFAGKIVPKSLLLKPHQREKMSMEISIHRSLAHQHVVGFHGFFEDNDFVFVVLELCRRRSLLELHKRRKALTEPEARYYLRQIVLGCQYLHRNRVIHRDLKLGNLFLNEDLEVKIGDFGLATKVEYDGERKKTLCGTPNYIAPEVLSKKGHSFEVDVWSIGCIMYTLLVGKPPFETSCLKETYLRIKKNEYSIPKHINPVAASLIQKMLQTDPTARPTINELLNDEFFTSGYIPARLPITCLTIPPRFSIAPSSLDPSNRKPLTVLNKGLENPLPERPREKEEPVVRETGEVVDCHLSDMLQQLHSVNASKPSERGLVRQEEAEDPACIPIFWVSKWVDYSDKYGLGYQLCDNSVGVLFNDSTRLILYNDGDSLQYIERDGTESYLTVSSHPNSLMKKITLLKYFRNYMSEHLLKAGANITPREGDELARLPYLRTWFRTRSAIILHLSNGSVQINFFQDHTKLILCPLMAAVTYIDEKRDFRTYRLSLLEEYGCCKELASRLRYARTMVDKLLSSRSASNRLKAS
# CYP2C19 act = human CYP2C19 activators, primary screen, biochemical, luminescence; recombinant CYP2C19, luciferin-H EGE luminescence; stronger effect = higher value; 0 = fully inhibited enzyme, 1 = untreated enzyme; Cytochrome P450 2C19 (Homo sapiens), P33261; activation factor at 5 µM; 96,000 tested, under 10 active; AID 1025, 2008;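 active means activation factor of at least 2 at 5 µM in the primary screen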;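 further: 0 = wells with 2.5 mM tranylcypromine and 1 = vehicle-only wells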
# CYP2C9 inhib = blockers of cytochrome P450 2C9 activity – biochemical, luminescence, ADME assay, primary screen | AID 777, 2007 | P11712 | inhibition, % at 5 µM | CYP2C9 Supersomes, luciferin-H conversion | 96,000 compounds, 20% hits;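 active means blocking of liver enzyme CYP2C9 beyond about 50% at 5 µM, limit read from the data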
# CYP2C9 activ = human CYP2C9 activators, primary screen, biochemical, luminescence; AID 1024, 2008; 96,000 compounds, 1.4% hits; activation factor at 5 µM; recombinant CYP2C9, luciferin-H conversion; stronger effect = higher value; factor 1 = untreated enzyme, 0 = blocked;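 active means activation factor of 2 or more for CYP2C9 at a 5 µM dose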;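 further: 0 = sulfaphenazole-blocked wells and 1 = vehicle-only wells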
# PLK1 kinase inh = human PLK1 kinase inhibitors, primary screen, biochemical, TR-FRET; Serine/threonine-protein kinase PLK1 (Homo sapiens), P53350; recombinant PLK1 kinase, TR-FRET peptide phosphorylation; inhibition, % at 10 µM; 97,000 compounds, 0.53% hits;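 active means inhibition of 50% or more in the single-concentration screen; inactive means inhibition below 50%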;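 further: 0% = DMSO max control and 100% = H-89 dihydrochloride min control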
# CYP2C19 inhib = blockers of cytochrome P450 2C19 activity – biochemical, luminescence, ADME assay, primary screen. P33261. CYP2C19 Supersomes, luciferin-H EGE luminescence, 30 min. inhibition, % at 5 µM. 96,000 compounds, 21% hits. AID 778, 2007;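 active means CYP2C19 inhibition above a set limit at 5 µM in the primary screen, cut at about 50% in these data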;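 further: plate controls were negative control wells for no effect and 2.5 mM tranylcypromine positive control for full effect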
# An asterisk follows results filed as active; . = not tested or not shown.
SMILES,Plk1 PBD FP,CYP2C19 act,CYP2C9 inhib,CYP2C9 activ,PLK1 kinase inh,CYP2C19 inhib
CC1CCCN(C(=O)CN2C(=O)c3ccccc3C2=O)C1 (stereo not given),13,1,5,1,-12,-4
CCn1c(Cc2ccccc2)nnc1SCC(=O)Nc1ccc(N2CCOCC2)c(Cl)c1,-19,0.2,58*,0.4,-12,80*
Cc1onc(-c2ccccc2Cl)c1C(=O)N1CCc2ccccc2C1,-1,0.5,46,0.5,-9,54*
O=C(Nc1ccccc1)OCCNC(=O)c1cccc(Cl)c1,13,0.1,87*,0.1,-3,93*
O=C(CCC(=O)c1cccs1)Nc1nnc(C2CC2)s1,-14,0.5,22,0.8,-11,47
O=C(Nc1ccccc1-c1nnn(CC(=O)N2CCc3ccccc3C2)n1)C1CCC1,25,0.8,65*,0.4,1,20
CC(C)(C)NC(=O)CSc1ccc(C(C)(C)C)cc1,-19,.,.,.,-6,.
COCCOC(=O)C1=C(C)OC(N)=C(C#N)C1c1ccco1 (stereo not given),2,.,.,.,-4,.
CC(C)Sc1nc(N)nc(-c2cccs2)c1C#N,30,0.7,75*,0.3,-9,29
COCN(C#N)c1nc(OC)nc(OC)n1,.,1,-2,1,.,-1
COc1ccc(Cl)cc1C(=O)NNC(=O)c1cccnc1,-18,1,-38,1.4,-10,-3
O=C(NC(=S)Nc1ccc(Oc2ccccc2)cc1)c1ccc(Cl)cc1,-18,0.9,8,0.9,-7,9
Cc1c(NC(=O)c2cc3ccccc3oc2=O)c(=O)n(-c2ccccc2)n1C,9,1,4,1,-5,-4
Cc1ccccc1N(CC(=O)NC1CCCC1)C(=O)CS(=O)CC(=O)Nc1ccc2c(c1)OCO2 (stereo not given),16,0.8,90*,0.1,-2,22
CCOC(=O)C1CCCN(S(=O)(=O)c2ccccc2)C1 (stereo not given),-29,0.7,5,0.9,-8,33
COc1ccc(OC)c(S(=O)(=O)Nc2cccc(C(C)=O)c2)c1,-22,0,66*,0.3,-11,98*
CCOc1ccccc1NC1c2ccccc2C(=O)N1Cc1ccco1 (stereo not given),-3,0.4,19,0.8,-10,63*
Brc1ccc(-c2cnc3n2CCCC3)cc1,1,0.5,-2,1,-3,50*
O=C(NN1C(=O)c2ccccc2NC1c1ccccc1OCc1ccccc1)c1ccncc1 (stereo not given),-4,0.5,33,0.7,-6,49
COc1ccc(C2Nc3ccccc3C(=O)N2Cc2ccccc2)cc1CSc1ccccn1 (stereo not given),-4,0.9,23,0.8,-7,7
Cc1ccccc1CS(=O)(=O)c1nnc([C@H](CC(C)C)NC(=O)OC(C)(C)C)o1,-13,0.7,76*,0.2,-11,29
CCOC(=O)C1=NN(c2ccccc2)C2(S1)SC(C(C)=O)=C(C)N2c1ccccc1 (stereo not given),16,1.2,44,0.6,1,-20
CCOC(=O)Cc1cc(=O)n2[nH]c(-c3ccccc3)cc2n1,-12,.,.,.,-15,.
COc1ccc(CNC(=O)CCSc2nc(-c3ccc4c(c3)OCO4)cc(C(F)(F)F)n2)cc1,-1,.,.,.,8,.
O=C(N/N=C\c1cn(-c2ccccc2)nc1-c1ccccc1)c1ccc2c(c1)OCO2,-31,0.5,65*,0.4,-9,54*
COn1c(SC(C)C)nc2ccccc2c1=O,-8,0.7,18,0.8,-4,26
COc1ccc(C(=O)NCC(=O)OCC(=O)N2CC(C)CC(C)C2)cc1 (stereo not given),9,1,66*,0.3,3,4
Cc1ccc(S(=O)(=O)N2CCOCC2)c(C)c1-n1cnnn1,-19,1.1,-198,3*,-13,-9
